This is a sample that favours compounds with a hit; in the whole collection about 1.9% have one here.
GLD-1 RNA inh – GLD-1/TGE RNA complex disruptors, primary screen, biochemical, fluorescence polarization; Female germline-specific tumor suppressor gld-1 (Caenorhabditis elegans), Q17339; purified GLD-1 + fluorescein TGE RNA; inhibition, % at 5.96 µM; 320,000 tested, 0.44% active; AID 2280, 2010;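 active = percent inhibition above a per-plate cutoff, the plate mean of test compounds plus 3 SD, cut at about 30% in these data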
MCL1 BIM primary – inhibitors of MCL1 binding to BIM-BH3, primary screen, biochemical, fluorescence polarization; inhibition, % at 10.9 µM; GST-MCL1 / FITC-Bim-BH3 fluorescence polarization; 320,000 tested, 0.68% active; Induced myeloid leukemia cell differentiation protein Mcl-1 (Homo sapiens), Q07820;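 active = inhibition above the mean inhibition of all tested compounds plus 3 SD, set per campaign, cut at about 40% in these data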;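 note: higher means more loss of mP so more displacement of Bim peptide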
BCLXL inh – inhibitors of human Bcl-xL, primary screen, biochemical, fluorescence polarization, HTS. GST-Bcl-xL / FITC-Bim BH3 peptide fluorescence polarization. inhibition, % at 10.9 µM. Bcl-2-like protein 1 (Homo sapiens), Q07817. 320,000 tested, 0.7% active;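 active = inhibition above the mean of all tested compounds plus 3 SD, cutoff set per campaign, cut at about 30% in these data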;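 note: inhibitors lower millipolarization by displacing the labeled peptide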
MEX-5 binding – MEX-5 zinc finger RNA-binding disruptors – biochemical, C. elegans, fluorescence polarization, MLPCN library, primary screen | Zinc finger protein mex-5 (Caenorhabditis elegans), Q9XUB2 | MEX-5/FITC-TCR2 RNA binding; stronger effect = lower value | activity score (negative = inhibition of binding), % at 10 µM | 300,000 tested, 0.38% active | AID 1832, 2009;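 active = inhibition past about -25% in most replicates, and total fluorescence under double the plate's negative control median, limit read from the data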
Target sequence (Q9XUB2 whole entry, looked up): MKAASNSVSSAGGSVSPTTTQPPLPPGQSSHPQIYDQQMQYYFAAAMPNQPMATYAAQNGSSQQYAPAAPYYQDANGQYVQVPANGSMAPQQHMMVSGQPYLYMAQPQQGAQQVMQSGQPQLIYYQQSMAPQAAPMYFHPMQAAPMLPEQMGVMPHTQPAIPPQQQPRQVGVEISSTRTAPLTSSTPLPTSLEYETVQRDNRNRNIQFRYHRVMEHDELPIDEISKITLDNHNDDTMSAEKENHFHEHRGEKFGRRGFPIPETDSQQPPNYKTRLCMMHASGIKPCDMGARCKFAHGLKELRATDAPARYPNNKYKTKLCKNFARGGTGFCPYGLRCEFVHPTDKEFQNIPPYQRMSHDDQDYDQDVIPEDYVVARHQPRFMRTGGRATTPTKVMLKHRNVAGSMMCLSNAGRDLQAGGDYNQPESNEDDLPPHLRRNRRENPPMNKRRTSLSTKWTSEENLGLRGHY
CR mimetic SO – reduction of superoxide in aged yeast, primary screen, HTS | superoxide response (% of plate mean), % at 10 µM | S. cerevisiae aged cells, superoxide DHE fluorescence; stronger effect = lower value | AID 2690, 2010 | 330,000 tested, 0.18% active;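 active = superoxide response under a set limit, about three screen SD below normal, cut at about 65% in these data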;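 note: yeast aged for seven days with compound at 30 °C before DHE staining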
LANA-H2A inh – blockers of LANA interaction with H2A/H2B – biochemical, FP readout, HTS, primary screen | Protein LANA1 (Human herpesvirus 8 type P (isolate GK18)), Q9QR71 | inhibition, % (no concentration beside the values) | cell-free LANA-H2A/H2B peptide, fluorescence polarization | 320,000 tested, 0.6% active; in the data active = inhibition mostly above about 10%, no sharp cut-off; inactive = mostly below about 6.7%
BCLXL inh confirm – Bcl-xL inhibitors blocking Bim BH3 binding, confirmation, counter-screen for MCL1 inhibitor project, biochemical, fluorescence polarization. shares compounds with MCL1 BIM primary. GST-Bcl-xL / FITC-Bim BH3 peptide FP binding. inhibition, % at 10.9 µM. 1,700 tested, 54% active;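 active = inhibition above a cutoff equal to the mean inhibition of all tested compounds plus 3 SD, cut at about 30% in these data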
MCL1 inh confirm – inhibitors of MCL1 binding to BIM-BH3, confirmation, biochemical, fluorescence polarization, triplicate; GST-MCL1 / FITC-Bim-BH3 fluorescence polarization; 1,700 tested, 61% active; inhibition, % at 10.9 µM; shares compounds with MCL1 BIM primary;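 active = inhibition above the average of all tested compounds plus 3 SD, cut at about 40% in these data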
Hits are given with their value; - = inactive; ? = inconclusive; . = no result shown.

SMILES	GLD-1 RNA inh	MCL1 BIM primary	BCLXL inh	MEX-5 binding	CR mimetic SO	LANA-H2A inh	BCLXL inh confirm	MCL1 inh confirm
Cc1cc(=O)oc(C)c1C(=O)Nc1ccc2ncccc2c1	-	97	100	-	-	-	79	82
Cc1cc2c(cc1[N+](=O)[O-])NC(CNC(C)C)CC2 (stereo unspecified)	51	96	98	-	-	-	-	-
CCOc1ccc(OCCCC(=O)N(CC)CC(=O)Nc2c(F)cccc2F)cc1	-	-	-	.	-	36	.	.
Nc1n[nH]c2cccc(Cl)c12	-	-	-	-	-	-	.	.
CC1CCN(C(=O)Cn2nnc(-c3ccccc3)n2)CC1	-	45	-	-	-	-	-	-
Cc1ccc(-c2csc(-c3c[nH]c4ccccc34)n2)c(C)c1	-	89.2	-	-	-	-	-	-
COc1ccc(C([O-])=Nc2ccc[n+](-c3nc4ccccc4nc3NS(=O)(=O)c3ccccc3)c2)cc1	-	-	-	.	-	-	.	.
O=C(O)CCCCC1CCSS1 (stereo unspecified)	-	102.2	-	?	-	-	-	104.3
CC(C)(C)OC(=O)NCCCCC1=CC2=CC(=O)C(C)(OC(=O)c3cnc4ccccc4n3)C(=O)C2=CO1 (stereo unspecified)	89	58	59	-28	-	-	39	52
CC[C@@]1(C(=O)OC)N[C@H](CN(C)S(=O)(=O)c2ccc(OC(F)(F)F)cc2)[C@@H]2C(=O)N(C)C(=O)[C@@H]21	-	.	.	.	-	.	.	.
Cc1cc(-n2c(=O)c(C#N)cc3c(=O)n4ccccc4nc32)no1	-	55.7	43.1	-	-	-	44.9	57.9
CC(C)CN(C(=O)COC(=O)c1cc2c(s1)CCC2)C1CCS(=O)(=O)C1 (stereo unspecified)	-	42	-	-	-	-	-	-
O=C1CC2(CCN(S(=O)(=O)c3ccccc3F)CC2)Oc2ccccc21	-	-	-	-	-	-	.	.
Cc1ccc2c(c1)-n1c(nc3ccc(C)cc3c1=O)C(Cc1ccc(O)cc1)NC2=O (stereo unspecified)	-	.	.	.	-	-	.	.
c1ccc2c(c1)CCCN2Cc1nnnn1CC1CCCO1 (stereo unspecified)	107	196	162	-	-	-	102	124
Cc1ccc(NC(=O)CSc2ncccn2)cc1S(=O)(=O)N1CCOCC1	-	.	.	.	-	-	.	.
CCOc1ccccc1C(=O)NCC(=O)OCC(=O)c1c(N)n(C)c(=O)n(C)c1=O	-	.	.	.	-	-	.	.
Cc1cc(C)n(-c2nc3ccccc3nc2Nc2ccc3[nH]c(=O)[nH]c3c2)n1	65	54	79	-	-	-	43	-
O=C(NCc1ccc(F)cc1)C(c1cccnc1)N(C(=O)c1csnn1)c1ccccc1 (stereo unspecified)	-	-	-	-	-	-	.	.
CN(C(=O)CSc1nnc(CN2CCCC2)n1Cc1ccccc1)c1ccccc1	-	-	-	-	-	-	.	.
CCCCCOc1ccc(/C=C/c2c([N+](=O)[O-])c(=O)n(C)c(=O)n2C)cc1	-	-	-	-	-	-	.	.
O=c1[nH]nc(CNc2ccc(C(F)(F)F)cc2)c2ccccc12	-	-	-	-	-	-	.	.
CC1(OC(=O)c2ccc(Cl)nc2)C(=O)C=C2C=C(C3CC3)OC=C2C1=O (stereo unspecified)	76	87	74	-50	-	-	83	122
Cc1cnc(C(=O)OCC(=O)N(Cc2ccccc2)C(C)(C)C)cn1	-	.	.	.	-	-	.	.
C[C@H](CO)N1C[C@H](C)[C@@H](CN(C)C)Oc2c(NS(=O)(=O)c3cccs3)cccc2C1=O	-	.	.	.	-	.	.	.
SMILES	GLD-1 RNA inh	MCL1 BIM primary	BCLXL inh	MEX-5 binding	CR mimetic SO	LANA-H2A inh	BCLXL inh confirm	MCL1 inh confirm
O=c1[nH]nc(CNc2ccc(O)cc2)c2ccccc12	89	76	79	-52	-	-	51	41
CC(C)NC(=O)N(C)C[C@H]1Oc2c(NC(=O)C3CC3)cccc2C(=O)N([C@H](C)CO)C[C@@H]1C	-	.	.	.	-	-	.	.
Cc1cc(C(=O)N/N=C/c2c(CO)cnc(C)c2O)c2ccccc2n1	-	-	-	-	-	-	.	.
O=C1C2C(C(=O)N1/N=C/c1cc([N+](=O)[O-])c(O)cc1O)C1C=CC2C12CC2 (stereo unspecified)	-	48.1	-	-	-	-	-	59.4
COc1ccc(N/C(=C(/C(Cl)=C(Cl)Cl)[N+](=O)[O-])n2nnc3ccccc32)cc1OC	37	104	97	-	-	-	-	-
O=C(NC(=S)Nc1cccc2c(O)cccc12)c1ccccc1[N+](=O)[O-]	-	48	31	-	-	-	-	-
CC(=O)N1CCN(C(=O)c2cccc(NS(=O)(=O)c3ccc(Br)cc3)c2)CC1	-	-	-	-	-	-	.	.
NC(=O)CSc1nnc(C2CC2)n1-c1ccccc1	-	-	-	-	-	-	.	.
CCOc1ccc(C2C=C(c3ccc(C)cc3)Nc3nnnn32)cc1 (stereo unspecified)	33	50	59	-	-	-	39	57
CC1CCCN(CC(O)COc2ccc(S(=O)(=O)N3CCCC3)cc2[N+](=O)[O-])C1 (stereo unspecified)	-	54	-	.	-	-	-	-
Cc1ccccc1OCC(=O)OCC(=O)Nc1ncc(Cl)c(C)c1Cl	-	41	-	.	-	.	-	47

Compound activity as filed in PubChem.
